High-throughput results: PubChem, National Center for Advancing Translational Sciences (NCATS)
AmpC inh detg: qHTS Inhibitors of AmpC Beta-Lactamase (assay with detergent); AID 485294, 2010; AmpC hydrolysis of nitrocefin, absorbance 480 nm, 0.01% Triton; Potency, µM (series often up to 114 µM), for the others: top-dose activity change, negative = inhibition, hits mostly inhibitors; actives 0.041% (n = 370,000);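 also: 0% = no-compound wells and -100% = no-enzyme wells; nearly all actives have a fitted effect of over 25% in size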
Target sequence (P00811 whole entry, looked up): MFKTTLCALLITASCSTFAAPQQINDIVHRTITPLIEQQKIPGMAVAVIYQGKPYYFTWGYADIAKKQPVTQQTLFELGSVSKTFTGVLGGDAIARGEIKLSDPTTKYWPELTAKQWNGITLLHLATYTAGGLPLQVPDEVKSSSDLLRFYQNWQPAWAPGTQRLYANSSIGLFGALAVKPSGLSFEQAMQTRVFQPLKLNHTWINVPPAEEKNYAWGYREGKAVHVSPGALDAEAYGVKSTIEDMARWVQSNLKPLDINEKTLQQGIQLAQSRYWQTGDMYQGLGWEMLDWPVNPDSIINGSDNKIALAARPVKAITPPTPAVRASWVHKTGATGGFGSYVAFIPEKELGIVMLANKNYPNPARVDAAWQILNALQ
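20 mM phosphate pH 7.0 + 0.01% (detergent screen) or 0.0001% Triton X-100; 5.3 nM AmpC reagent; cpd preinc 15 min RT; nitrocefin (800 uM stock) to start; A480 q20 s × 4 min; Activity was normalised to no-enzyme and no-compound control wells.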
AmpC no deterg: qHTS Inhibitors of AmpC Beta-Lactamase (assay without detergent) | P00811 | AmpC nitrocefin hydrolysis, absorbance 480 nm, 0.0001% Triton | Potency, µM (series often up to 57.1 µM), without a hit: at the highest dose activity change, negative = inhibition, hits mostly inhibitors | actives 0.52% (n = 330,000);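 also: plate controls were no compound for no effect and no enzyme for full effect; nearly all actives have a fitted effect of over 20% in size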
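20 mM phosphate pH 7.0 + 0.01% (detergent screen) or 0.0001% Triton X-100; 5.3 nM AmpC reagent; cpd preinc 15 min RT; nitrocefin (800 uM stock) to start; A480 q20 s × 4 min; Activity was normalised to no-enzyme and no-compound control wells.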
SARS PLpro yeast: qHTS of Yeast-based Assay for SARS-CoV PLP. S. cerevisiae expressing SARS-CoV PLpro, growth rescue. Potency, µM (highest dose often 32.9 µM), without a hit: at the top dose activity, positive = growth rescue, hits mostly activators. actives 0.19% (n = 330,000). AID 485353, 2010; calls by dose curve; also: 0% is about no effect; nearly all actives have a fitted effect of over 55% in size
Sm TGR block: qHTS Assay for the Inhibitors of Schistosoma Mansoni Peroxiredoxins; purified TGR, DTNB reduction, TNB absorbance 405 nm; Potency, µM (doses to about 114 µM), for inactives: at the top dose activity change, negative = inhibition, usual class: inhibitors; actives 3% (n = 360,000); AID 485364, 2010; also: % is scaled to controls: 0 for no effect and ±100 for the full control effect; nearly all actives have a fitted effect of over 60% in size
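First, TGR (20 nM dispensed) and NADPH were mixed with compound. Second, a 15 min room-temperature incubation followed. Third, further NADPH and then DTNB were added to start the reaction. Finally, TNB absorbance was monitored kinetically.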
Pf growth 48h: Primary qHTS for delayed death inhibitors of the malarial parasite plastid, 48 hour incubation; actives 5.9% (n = 310,000); P. falciparum luciferase growth in erythrocytes, 48 h; Potency, µM (titrated, usually from 28.7 µM), for inactives: at the highest dose activity change, negative = inhibition, hits mostly inhibitors; AID 504832, 2011; also: % is scaled to controls: 0 for no effect and ±100 for the full control effect
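First compound was added to culture medium, then infected red cells at 0.1% parasitemia and 2% hematocrit (final). After incubation at 37 C under 5% CO2, luciferase detection reagent was dispensed and light output recorded.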
Pf growth 96h: Primary qHTS for delayed death inhibitors of the malarial parasite plastid, 96 hour incubation; P. falciparum luciferase reporter growth, 96 h; Potency, µM (doses to about 28.7 µM), for the others: top-dose activity change, negative = inhibition, hits mostly inhibitors; actives 6.9% (n = 320,000); AID 504834, 2011; also: % is scaled to controls: 0 for no effect and ±100 for the full control effect
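Erythrocytes infected with luciferase-expressing P. falciparum were dispensed at 2% hematocrit and 0.05% parasitemia (final), then incubated with compounds 96 hours at 37 C in 5% CO2. Luminescence after detection reagent addition reported growth.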
* hit, by the source's call; ? = inconclusive; nt = not tested or not shown. The list is not random: actives were taken first. Their share in the collection is about 12%. Unless noted, calls follow the shape of the dose curve; as a rule, active = well fitted curve in the direction sought with a large enough effect; inconclusive = small, poorly fitted or top-dose-only effect, or another doubt; inactive = no such curve, though single readings can be large; an effect the other way counts as inactive or inconclusive. Potency is read from the fitted curve at half-maximal effect.

SMILES | AmpC inh detg | AmpC no deterg | SARS PLpro yeast | Sm TGR block | Pf growth 48h | Pf growth 96h
Cc1ccc(N(Cc2cc3ccccc3[nH]c2=O)C(=O)c2ccco2)c(C)c1 | -9% | -40% | 1% | -15% | ? | nt
O=C(Nc1cccc(S(=O)(=O)N2CCCCC2)c1)c1ccc([N+](=O)[O-])o1 | -14% | -31% | -21% | -53% | ? | 9.3µM*
C=CC(=O)O | nt | nt | nt | nt | -4% | -20%
COc1cc(-c2nc(C(=O)NCC3CCCO3)cc3c2[nH]c2ccccc23)cc(OC)c1OC (stereo not given) | -8% | 253% | 16% | 4% | ? | 6.6µM*
O=c1c2c([nH]c3ccccc13)CCCCC2 | 3% | -10% | -12% | 5% | 1.7µM* | 1.7µM*
Cc1cc(C(=O)N/N=C/c2c(C)nn(-c3ccccc3)c2C)n[nH]1 | 4% | -10% | 0% | 25% | -11% | ?
COc1ccc(CNC(=O)c2nn(-c3ccccc3C)nc2CO)cc1 | 19% | nt | nt | 4% | nt | nt
CCCC(=O)Nc1ccc(Sc2ccc([N+](=O)[O-])cc2)cc1 | 0% | ? | -7% | ? | 12µM* | 15µM*
CCOC(=O)C1(CCOC)CCN(Cc2cccc(OCc3ccccc3)c2)CC1 | ? | 113% | 0% | 7% | ? | ?
COc1cc(CN2CCC(n3nccc3NC(=O)c3ccc4c(c3)OCO4)CC2)ccc1O | ? | 1% | -5% | ? | ? | ?
COC(=O)c1[nH]c2ccc(F)cc2c1NC(=O)CCN1CCN(Cc2ccc3c(c2)OCO3)CC1 | -18% | 67% | -2% | -26% | 12µM* | -1%
COc1ccccc1CN1C[C@@H]2C[C@@H](c3ccccc3OC)N3CCC[C@@]23C1=O | 2% | 39% | -1% | 2% | ? | ?
CCOc1ccc(NC(=O)CN2C(=O)NC(C)(c3ccc(OC(F)F)cc3)C2=O)cc1 (stereo not given) | -13% | -5% | 7% | ? | 1µM* | ?
CC(C)Oc1cccc(C(=O)C2CCCN(Cc3ccc4nonc4c3)C2)c1 (stereo not given) | 9% | 3% | -1% | -2% | -30% | -18%
CCOC(=O)C1(CCc2ccccc2)CCN(C(=O)C2CCOCC2)CC1 | 4% | 139% | 0% | 8% | -8% | ?
O=C(NNC(=O)c1cc(Br)c(Br)s1)c1ccncc1 | -6% | -10% | -8% | -1% | 11% | 49%
O=[N+]([O-])c1c(Nc2ccccc2O)ccc2nonc12 | ? | -30% | -7% | 5% | 14% | -31%
Cc1c(Cl)cccc1NC(=O)CSc1nnc(CCNC(=O)OC(C)(C)C)o1 | ? | 7% | 5% | -44% | -4% | 10µM*
O=[N+]([O-])c1ccccc1S(=O)(=O)c1ccccc1[N+](=O)[O-] | ? | -14% | 0% | 5% | -3% | 28%
CO/N=C(/C(=O)N[C@@H]1C(=O)N2C(C(=O)O)=C(CSC(=O)c3ccco3)CSC12)c1csc(N)n1 (stereo not given in full) | nt | nt | nt | nt | ? | 13µM*
CCOC(=O)C1CCN(C(=O)CN2C(=O)c3cccnc3Oc3ccccc32)CC1 | 2% | 15% | -2% | -12% | ? | 32%
COC(=O)c1[nH]c2ccccc2c1NC(=O)C(C)N1CCN(C(=O)c2ccco2)CC1 (stereo not given) | -2% | -5% | -3% | 3% | ? | 10µM*
CC(C)=CCc1c(O)ccc2c1OC(c1ccc(O)c(O)c1)CC2=O (stereo not given) | 3% | -53% | 1% | 56µM* | 4% | ?
CCSc1ccc(-c2ccco2)nn1 | -8% | -25% | -2% | 13µM* | 97% | -9%
Cc1ccc(S(=O)(=O)c2nc(-c3ccco3)oc2SC(C)c2ccccc2)cc1 (stereo not given) | -2% | nt | nt | ? | nt | nt
SMILES | AmpC inh detg | AmpC no deterg | SARS PLpro yeast | Sm TGR block | Pf growth 48h | Pf growth 96h
CCC(=O)Oc1ccc2ccccc2c1CNC(=O)c1ccccc1 | -1% | -12% | 2% | -3% | ? | 9.3µM*
CCOC(=O)c1[nH]c2ccc(OCC)cc2c1NC(=O)CN1CCN(c2ccccn2)CC1 | -18% | 77% | -1% | -21% | 7.4µM* | 4.7µM*
COc1cccc(NS(=O)(=O)c2ccc3[nH]cc(C(=O)NC4CCCCC4)c(=O)c3c2)c1 | 7% | nt | nt | -4% | nt | nt
COc1ccc(-c2nnc(SCC(=O)N3CCCC3)o2)cc1 | -17% | -5% | -1% | 0% | 83% | -18%
CCC(C)Sc1ccc([C@@H]2[C@@H]3C(=O)N(C)C(=O)[C@@H]3[C@]3(C(=O)OC)CCCCN23)cc1OC (stereo not given in full) | ? | 174% | 3% | ? | ? | ?
Cc1ccc(CNS(=O)(=O)c2c(C)[nH]c(C)c2C(=O)N2CCCCC2)o1 | 0% | -2% | 3% | 45µM* | -8% | 13µM*
COc1ccc(CN2CCN(S(=O)(=O)c3ccc(NC(C)=O)cc3)CC2)cc1 | 6% | 34% | 0% | 3% | ? | ?
CCCN(CCC)CCCNC(=O)C1CCCN(S(=O)(=O)c2cccc3nsnc23)C1 (stereo not given) | 2% | nt | nt | 7% | nt | nt
Nc1cc(=O)nc(SCC(=O)Nc2ccc(F)cc2)n1-c1cccc(Cl)c1 | 6% | nt | nt | -1% | nt | nt
CCc1cccc(NC(=O)Cn2c3[n+](c4ccc(C(F)(F)F)cc42)CCCCC3)c1 | 1% | 22% | -13% | -7% | 4.7µM* | 1µM*
COc1ccc(C(=O)/C=C/C(=O)N(CC(=O)NC2CCCCC2)Cc2ccc(F)cc2)c(O)c1 | 2% | 31% | 1% | 3.5µM* | 9.3µM* | 2.3µM*
COc1ccc(C(CCN(Cc2ccc(OC)c(OC)c2)C(C)=O)c2ccccc2)cc1 (stereo not given) | 1% | 234% | 12% | 5% | ? | ?
COc1ccc(C(=O)NC(NC(=S)Nc2ccc(S(N)(=O)=O)cc2)C(Cl)(Cl)Cl)cc1 (stereo not given) | 0% | 8.9µM* | 7% | 1% | ? | ?
COc1cccc(CCC(=O)Nc2cccc(S(=O)(=O)N3CCCC3)c2)c1OC | 4% | -26% | 3% | 3% | 9.3µM* | 8.3µM*
O=C(Nc1cccnc1)c1ccc(Cl)c(S(=O)(=O)N2CCOCC2)c1 | -5% | -2% | 2% | -15% | -26% | -23%
N=c1n(CCO)c2ccccc2n1Cc1ccccc1F | 8% | nt | nt | 1% | nt | nt
OC1(c2ccccc2)CCN(Cc2ccccc2)CC1 | -3% | -40% | -5% | 5% | 3% | ?
